Laboratory results from the supplement of paper PMC11732987, “Enantioselective OTUD7B fragment discovery through chemoproteomics screening and high-throughput optimisation” (Communications Chemistry, 2025).
Values without a mark were called inactive.

Legend:
Experiment in all cases: log2 ratio of Biotin-Ahx-Ub-VS probe labelling (fragment/DMSO); higher = less target engagement (more negative = stronger competition), active = hit call of the paper (q ≤ 0.05, log2 ratio ≤ -1)
Conditions in all cases: compound concentration: 200 uM; treatment time: 3 h
USP19 = target: T1, USP19 (UniProt O94966)
T1 sequence (whole entry): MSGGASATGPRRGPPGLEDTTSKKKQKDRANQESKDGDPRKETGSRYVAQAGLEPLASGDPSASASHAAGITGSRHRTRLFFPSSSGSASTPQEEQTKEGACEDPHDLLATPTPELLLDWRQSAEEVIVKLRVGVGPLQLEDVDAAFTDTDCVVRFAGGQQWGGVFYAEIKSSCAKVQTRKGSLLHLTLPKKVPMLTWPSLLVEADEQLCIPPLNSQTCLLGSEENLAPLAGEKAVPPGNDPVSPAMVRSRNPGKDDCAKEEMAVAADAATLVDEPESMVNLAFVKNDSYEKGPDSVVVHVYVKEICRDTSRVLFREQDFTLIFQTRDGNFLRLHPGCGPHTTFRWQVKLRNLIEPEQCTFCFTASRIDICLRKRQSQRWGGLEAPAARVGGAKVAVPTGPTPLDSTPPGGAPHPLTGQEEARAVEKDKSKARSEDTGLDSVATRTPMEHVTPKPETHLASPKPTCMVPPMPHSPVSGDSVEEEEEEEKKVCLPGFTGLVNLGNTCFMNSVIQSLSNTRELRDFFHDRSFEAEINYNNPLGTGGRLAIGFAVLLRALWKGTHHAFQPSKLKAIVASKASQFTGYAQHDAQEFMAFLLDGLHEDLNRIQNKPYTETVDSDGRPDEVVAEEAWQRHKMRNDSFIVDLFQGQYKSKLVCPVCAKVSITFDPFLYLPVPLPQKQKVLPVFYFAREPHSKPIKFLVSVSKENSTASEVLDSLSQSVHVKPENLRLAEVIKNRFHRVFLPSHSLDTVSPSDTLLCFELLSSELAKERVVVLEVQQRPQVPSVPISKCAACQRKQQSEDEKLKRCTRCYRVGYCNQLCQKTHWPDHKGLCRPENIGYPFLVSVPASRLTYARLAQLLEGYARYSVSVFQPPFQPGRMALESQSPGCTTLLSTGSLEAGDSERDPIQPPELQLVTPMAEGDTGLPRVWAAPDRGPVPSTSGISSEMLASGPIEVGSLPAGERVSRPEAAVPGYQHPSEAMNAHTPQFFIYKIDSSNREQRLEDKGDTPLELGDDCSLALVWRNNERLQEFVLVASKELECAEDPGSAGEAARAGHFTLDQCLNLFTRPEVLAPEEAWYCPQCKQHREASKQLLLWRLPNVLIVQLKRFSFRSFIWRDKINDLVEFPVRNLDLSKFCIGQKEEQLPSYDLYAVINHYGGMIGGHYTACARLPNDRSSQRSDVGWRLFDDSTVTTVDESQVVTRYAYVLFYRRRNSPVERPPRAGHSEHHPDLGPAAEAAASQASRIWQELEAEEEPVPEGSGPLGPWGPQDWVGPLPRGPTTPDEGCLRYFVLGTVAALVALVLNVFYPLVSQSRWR
Summary of the method: (§1)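 Labelled DUBs from HEK293T lysate were NeutrAvidin-enriched, digested with LysC and trypsin, and run by diaPASEF LC-MS/MS. Before that, each 495 µg sample in Tris/CHAPS/IGEPAL buffer with protease inhibitors was treated in triplicate with fragment at 200 µM or vehicle for 3 h, then with Biotin-Ahx-Ub-VS at 0.5 µM final for 1 h. Values are average log2 ratios of fragment over vehicle by unpaired t-test, based on global-median-normalised Spectronaut label-free quantities from proteins with ≥2 unique peptides.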

USP22 = target: T2, USP22 (UniProt Q9UPT9)
T2 sequence (whole entry): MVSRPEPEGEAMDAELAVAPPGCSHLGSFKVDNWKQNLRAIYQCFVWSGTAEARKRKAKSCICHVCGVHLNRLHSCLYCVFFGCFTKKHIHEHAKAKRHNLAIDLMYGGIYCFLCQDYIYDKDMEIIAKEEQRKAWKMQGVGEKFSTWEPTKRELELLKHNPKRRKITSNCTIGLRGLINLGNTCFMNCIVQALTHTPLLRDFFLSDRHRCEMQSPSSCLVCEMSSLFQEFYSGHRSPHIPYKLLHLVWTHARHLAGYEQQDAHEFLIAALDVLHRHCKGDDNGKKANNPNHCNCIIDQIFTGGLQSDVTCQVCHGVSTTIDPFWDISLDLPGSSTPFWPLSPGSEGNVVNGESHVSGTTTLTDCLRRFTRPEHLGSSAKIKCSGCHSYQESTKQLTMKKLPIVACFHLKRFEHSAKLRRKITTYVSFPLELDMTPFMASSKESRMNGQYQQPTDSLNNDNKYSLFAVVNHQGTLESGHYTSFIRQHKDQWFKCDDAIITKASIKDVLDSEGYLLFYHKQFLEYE
Summary of the method: as §1

USP24 = USP24 (UniProt Q9UPU5)
Chain of USP24 (Q9UPU5 whole entry): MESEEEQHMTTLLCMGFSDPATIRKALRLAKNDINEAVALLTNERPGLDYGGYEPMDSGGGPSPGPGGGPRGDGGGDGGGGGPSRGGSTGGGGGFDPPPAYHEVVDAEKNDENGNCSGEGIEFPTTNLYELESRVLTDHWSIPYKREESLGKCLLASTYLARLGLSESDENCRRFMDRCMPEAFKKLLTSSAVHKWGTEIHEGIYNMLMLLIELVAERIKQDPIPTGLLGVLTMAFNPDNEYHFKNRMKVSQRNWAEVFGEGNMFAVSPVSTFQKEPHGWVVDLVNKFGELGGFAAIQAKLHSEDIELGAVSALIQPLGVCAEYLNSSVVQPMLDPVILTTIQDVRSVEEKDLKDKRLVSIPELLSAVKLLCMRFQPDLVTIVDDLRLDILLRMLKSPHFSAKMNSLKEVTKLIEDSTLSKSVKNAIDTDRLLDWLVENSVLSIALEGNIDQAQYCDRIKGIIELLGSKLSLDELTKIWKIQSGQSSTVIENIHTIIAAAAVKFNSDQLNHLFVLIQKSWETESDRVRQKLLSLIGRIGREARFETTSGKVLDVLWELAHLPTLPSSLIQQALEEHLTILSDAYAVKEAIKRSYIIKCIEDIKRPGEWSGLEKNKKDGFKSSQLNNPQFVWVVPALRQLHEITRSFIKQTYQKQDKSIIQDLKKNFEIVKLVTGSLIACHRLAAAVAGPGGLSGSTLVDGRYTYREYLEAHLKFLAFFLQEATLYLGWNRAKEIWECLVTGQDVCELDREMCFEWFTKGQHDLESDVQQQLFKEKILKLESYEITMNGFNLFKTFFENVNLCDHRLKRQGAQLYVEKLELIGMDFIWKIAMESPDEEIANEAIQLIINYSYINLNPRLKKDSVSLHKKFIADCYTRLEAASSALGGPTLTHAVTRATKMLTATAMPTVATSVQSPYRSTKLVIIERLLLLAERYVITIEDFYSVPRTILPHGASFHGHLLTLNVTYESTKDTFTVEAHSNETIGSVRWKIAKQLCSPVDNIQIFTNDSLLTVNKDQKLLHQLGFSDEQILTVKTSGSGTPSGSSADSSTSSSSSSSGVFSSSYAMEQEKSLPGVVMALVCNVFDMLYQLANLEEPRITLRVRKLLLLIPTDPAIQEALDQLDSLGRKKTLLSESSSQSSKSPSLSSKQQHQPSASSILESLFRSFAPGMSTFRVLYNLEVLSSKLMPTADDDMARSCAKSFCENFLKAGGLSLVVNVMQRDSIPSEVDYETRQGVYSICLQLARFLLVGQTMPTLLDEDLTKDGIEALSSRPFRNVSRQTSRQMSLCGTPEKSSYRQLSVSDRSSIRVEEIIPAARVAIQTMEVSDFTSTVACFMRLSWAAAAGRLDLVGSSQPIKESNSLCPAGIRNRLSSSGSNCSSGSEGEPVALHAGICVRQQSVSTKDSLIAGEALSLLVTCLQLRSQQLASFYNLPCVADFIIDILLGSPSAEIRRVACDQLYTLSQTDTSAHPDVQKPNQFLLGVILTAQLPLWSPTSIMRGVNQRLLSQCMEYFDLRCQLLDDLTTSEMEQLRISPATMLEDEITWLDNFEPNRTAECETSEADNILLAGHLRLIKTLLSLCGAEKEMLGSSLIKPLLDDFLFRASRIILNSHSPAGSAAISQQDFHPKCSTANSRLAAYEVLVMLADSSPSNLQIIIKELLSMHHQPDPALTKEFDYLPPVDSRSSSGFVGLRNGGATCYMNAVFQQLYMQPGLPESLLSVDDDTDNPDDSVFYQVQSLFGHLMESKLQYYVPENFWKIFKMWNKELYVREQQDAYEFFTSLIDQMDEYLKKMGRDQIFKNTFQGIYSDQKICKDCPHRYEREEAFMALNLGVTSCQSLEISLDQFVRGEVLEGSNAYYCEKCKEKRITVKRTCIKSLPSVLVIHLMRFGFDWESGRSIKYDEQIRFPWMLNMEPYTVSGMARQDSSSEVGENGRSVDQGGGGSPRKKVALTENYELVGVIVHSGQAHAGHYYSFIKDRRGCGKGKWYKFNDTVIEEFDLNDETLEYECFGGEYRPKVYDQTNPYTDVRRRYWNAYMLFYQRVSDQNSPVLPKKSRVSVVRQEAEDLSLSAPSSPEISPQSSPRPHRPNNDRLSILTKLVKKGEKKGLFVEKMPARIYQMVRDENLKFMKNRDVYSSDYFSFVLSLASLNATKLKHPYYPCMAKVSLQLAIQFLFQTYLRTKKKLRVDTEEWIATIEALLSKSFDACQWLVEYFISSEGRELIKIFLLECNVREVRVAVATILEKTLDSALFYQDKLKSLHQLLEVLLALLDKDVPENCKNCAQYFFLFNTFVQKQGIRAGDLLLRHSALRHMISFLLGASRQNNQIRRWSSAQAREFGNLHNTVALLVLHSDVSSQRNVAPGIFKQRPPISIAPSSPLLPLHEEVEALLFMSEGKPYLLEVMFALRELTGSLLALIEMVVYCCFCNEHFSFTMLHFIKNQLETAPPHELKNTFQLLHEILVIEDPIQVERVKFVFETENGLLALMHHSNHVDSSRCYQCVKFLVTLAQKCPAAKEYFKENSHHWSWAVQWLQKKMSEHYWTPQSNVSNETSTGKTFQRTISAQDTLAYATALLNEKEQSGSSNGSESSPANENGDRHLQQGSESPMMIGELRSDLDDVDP
Summary of the method: as §1

USP25 = target: T3, USP25 (UniProt Q9UHP3)
T3 sequence (whole entry): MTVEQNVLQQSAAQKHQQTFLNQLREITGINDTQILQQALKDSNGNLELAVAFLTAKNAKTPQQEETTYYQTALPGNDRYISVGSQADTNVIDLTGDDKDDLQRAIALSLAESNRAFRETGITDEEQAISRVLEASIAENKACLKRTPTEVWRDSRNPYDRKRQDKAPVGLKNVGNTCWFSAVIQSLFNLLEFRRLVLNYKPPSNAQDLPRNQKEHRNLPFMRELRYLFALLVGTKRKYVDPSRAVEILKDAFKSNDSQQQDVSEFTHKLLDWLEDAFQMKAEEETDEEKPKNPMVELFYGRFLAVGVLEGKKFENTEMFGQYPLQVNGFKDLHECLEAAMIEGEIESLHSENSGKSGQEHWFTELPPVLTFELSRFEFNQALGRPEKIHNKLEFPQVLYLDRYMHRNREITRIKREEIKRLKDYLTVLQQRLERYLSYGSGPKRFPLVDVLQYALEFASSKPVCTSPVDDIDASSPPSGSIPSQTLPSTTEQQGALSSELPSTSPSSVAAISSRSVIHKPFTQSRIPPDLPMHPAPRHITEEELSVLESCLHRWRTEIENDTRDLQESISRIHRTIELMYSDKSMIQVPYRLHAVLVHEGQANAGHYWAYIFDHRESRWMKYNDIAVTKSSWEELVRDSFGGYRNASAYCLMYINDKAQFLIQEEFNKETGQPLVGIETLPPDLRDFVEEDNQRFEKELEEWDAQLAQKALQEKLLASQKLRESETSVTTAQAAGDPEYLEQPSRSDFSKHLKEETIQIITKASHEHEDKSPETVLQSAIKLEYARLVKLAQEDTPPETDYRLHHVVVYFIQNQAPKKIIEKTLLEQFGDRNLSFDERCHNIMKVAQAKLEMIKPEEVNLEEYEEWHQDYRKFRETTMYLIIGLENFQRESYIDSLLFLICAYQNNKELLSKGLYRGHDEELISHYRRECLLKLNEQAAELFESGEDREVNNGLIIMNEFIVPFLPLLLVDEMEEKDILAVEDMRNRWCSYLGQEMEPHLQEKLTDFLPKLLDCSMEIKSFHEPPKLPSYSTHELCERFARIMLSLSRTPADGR
Summary of the method: as §1

USP28 = target: T4, USP28 (UniProt Q96RU2)
T4 sequence (whole entry): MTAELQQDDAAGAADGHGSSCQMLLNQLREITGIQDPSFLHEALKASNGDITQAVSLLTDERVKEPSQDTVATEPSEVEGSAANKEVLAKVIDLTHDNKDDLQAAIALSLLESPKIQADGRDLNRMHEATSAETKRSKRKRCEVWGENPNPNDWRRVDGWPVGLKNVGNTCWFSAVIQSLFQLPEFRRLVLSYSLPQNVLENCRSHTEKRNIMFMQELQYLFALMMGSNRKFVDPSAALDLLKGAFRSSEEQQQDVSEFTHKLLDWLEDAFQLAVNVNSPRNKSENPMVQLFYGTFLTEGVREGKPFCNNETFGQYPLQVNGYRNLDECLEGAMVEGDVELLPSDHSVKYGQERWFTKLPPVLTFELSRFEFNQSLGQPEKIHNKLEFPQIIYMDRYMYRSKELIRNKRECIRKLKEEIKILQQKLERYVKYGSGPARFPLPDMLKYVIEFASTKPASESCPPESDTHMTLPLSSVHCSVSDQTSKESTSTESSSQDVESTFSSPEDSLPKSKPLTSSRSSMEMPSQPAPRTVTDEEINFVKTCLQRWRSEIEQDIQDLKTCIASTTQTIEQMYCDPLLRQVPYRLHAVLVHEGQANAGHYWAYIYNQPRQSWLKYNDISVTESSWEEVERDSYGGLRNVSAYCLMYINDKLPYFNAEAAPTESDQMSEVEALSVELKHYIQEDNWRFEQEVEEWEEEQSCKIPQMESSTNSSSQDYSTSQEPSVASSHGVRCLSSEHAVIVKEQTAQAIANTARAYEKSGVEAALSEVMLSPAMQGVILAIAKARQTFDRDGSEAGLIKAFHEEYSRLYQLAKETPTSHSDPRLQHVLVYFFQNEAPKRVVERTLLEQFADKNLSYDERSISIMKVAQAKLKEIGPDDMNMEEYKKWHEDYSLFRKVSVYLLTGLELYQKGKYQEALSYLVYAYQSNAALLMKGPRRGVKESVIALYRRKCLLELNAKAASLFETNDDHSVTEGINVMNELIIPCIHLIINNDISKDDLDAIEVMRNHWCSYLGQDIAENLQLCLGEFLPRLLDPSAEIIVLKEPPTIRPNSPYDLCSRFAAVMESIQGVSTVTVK
Summary of the method: as §1

CCC1c2ccsc2CCN1C(=O)CCl (stereo not given)
log2 ratio of Biotin-Ahx-Ub-VS probe labelling (USP19): -0.544 | log2 ratio of Biotin-Ahx-Ub-VS probe labelling (USP22): 0.0245 | log2 ratio of Biotin-Ahx-Ub-VS probe labelling (USP24): -1.31 (active) | log2 ratio of Biotin-Ahx-Ub-VS probe labelling (USP25): -0.177 | log2 ratio of Biotin-Ahx-Ub-VS probe labelling (USP28): -0.461
